The entries come from a sample that favours the strongest signals as a whole.
Legend:
Test in all cases: glycan array binding signal (z-score within array); higher = stronger binding
Conditions in all cases: glycan notation: IUPAC condensed, linker removed
[1] = target: Fuc(a1-2)Gal(b1-3)GalNAc(b1-4)[Neu5Ac(a2-3)]Gal(b1-4)Glc
Summary of the method: (§1)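 The binding signal is a Z-score computed within each array. Data were drawn from 3228 arrays in the Consortium for Functional Glycomics database, restricted to those with a known protein sequence. Scores were averaged over arrays of the same protein sequence at different concentrations or buffers, and over linkers, and negative values can be taken as non-binding.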

[2] = target: Fuc(a1-2)Gal(b1-3)[Fuc(a1-4)]GlcNAc
Summary of the method: as §1

[3] = target: Fuc(a1-2)Gal(b1-4)GlcNAc(b1-2)[Fuc(a1-2)Gal(b1-4)GlcNAc(b1-4)]Man(a1-3)[Fuc(a1-2)Gal(b1-4)GlcNAc(b1-2)Man(a1-6)]Man(b1-4)GlcNAc(b1-4)GlcNAc
Summary of the method: as §1

[4] = target: Fuc(a1-2)Gal(b1-4)[Fuc(a1-3)]GlcNAc(b1-3)Gal(b1-4)[Fuc(a1-3)]GlcNAc
Summary of the method: as §1

[5] = target: Fuc(a1-2)Gal3S(b1-4)GlcNAc
Summary of the method: as §1

[6] = target: Fuc(a1-2)[Gal(a1-3)]Gal(b1-4)[Fuc(a1-3)]GlcNAc(b1-3)GalNAc
Summary of the method: as §1

[7] = target: Fuc(a1-2)[GalNAc(a1-3)]Gal(b1-3)GlcNAc(b1-2)Man(a1-3)[Fuc(a1-2)[GalNAc(a1-3)]Gal(b1-3)GlcNAc(b1-2)Man(a1-6)]Man(b1-4)GlcNAc(b1-4)[Fuc(a1-6)]GlcNAc
Summary of the method: as §1

Gal(a1-2)Gal = target: Gal(a1-2)Gal
Summary of the method: as §1

[8] = target: Gal(a1-3)Gal(b1-3)[Fuc(a1-4)]GlcNAc(b1-2)Man(a1-3)[Gal(a1-3)Gal(b1-3)[Fuc(a1-4)]GlcNAc(b1-2)Man(a1-6)]Man(b1-4)GlcNAc(b1-4)GlcNAc
Summary of the method: as §1

Gal(a1-3)Gal(b1-4)GlcNAc = target: Gal(a1-3)Gal(b1-4)GlcNAc
Summary of the method: as §1

Gal(a1-4)Gal(b1-4)GlcNAc = target: Gal(a1-4)Gal(b1-4)GlcNAc
Summary of the method: as §1

[9] = target: Gal(b1-3)GlcNAc(b1-2)Man(a1-3)[GlcNAc(b1-4)][Gal(b1-3)GlcNAc(b1-2)Man(a1-6)]Man(b1-4)GlcNAc(b1-4)GlcNAc
Summary of the method: as §1

[10] = target: Gal(b1-3)GlcNAc(b1-3)Gal(b1-4)[Fuc(a1-3)]GlcNAc
Summary of the method: as §1

[11] = target: Gal(b1-4)GlcNAc(b1-2)Man(a1-6)[GlcNAc(b1-2)Man(a1-3)]Man(b1-4)GlcNAc(b1-4)GlcNAc
Summary of the method: as §1

[12] = target: Gal(b1-4)GlcNAc(b1-3)Gal(b1-4)GlcNAc(b1-2)[Gal(b1-4)GlcNAc(b1-3)Gal(b1-4)GlcNAc(b1-6)]Man(a1-6)[Gal(b1-4)GlcNAc(b1-3)Gal(b1-4)GlcNAc(b1-2)Man(a1-3)]Man(b1-4)GlcNAc(b1-4)GlcNAc
Summary of the method: as §1

[13] = target: Gal(b1-4)GlcNAc(b1-3)Gal(b1-4)GlcNAc(b1-3)Gal(b1-4)GlcNAc(b1-3)Gal(b1-4)GlcNAc(b1-2)Man(a1-3)[Gal(b1-4)GlcNAc(b1-3)Gal(b1-4)GlcNAc(b1-3)Gal(b1-4)GlcNAc(b1-3)Gal(b1-4)GlcNAc(b1-2)Man(a1-6)]Man(b1-4)GlcNAc(b1-4)[Fuc(a1-6)]GlcNAc
Summary of the method: as §1

[14] = target: Gal(b1-4)GlcNAc(b1-3)Gal(b1-4)GlcNAc(b1-3)Gal(b1-4)GlcNAc(b1-3)Gal(b1-4)GlcNAc(b1-3)Gal(b1-4)GlcNAc(b1-2)Man(a1-3)[Gal(b1-4)GlcNAc(b1-3)Gal(b1-4)GlcNAc(b1-3)Gal(b1-4)GlcNAc(b1-3)Gal(b1-4)GlcNAc(b1-3)Gal(b1-4)GlcNAc(b1-2)Man(a1-6)]Man(b1-4)GlcNAc(b1-4)[Fuc(a1-6)]GlcNAc
Summary of the method: as §1

[15] = target: Gal(b1-4)GlcNAc(b1-3)Gal(b1-4)GlcNAc(b1-3)Gal(b1-4)GlcNAc(b1-3)Gal(b1-4)GlcNAc(b1-3)Gal(b1-4)GlcNAc(b1-2)[Gal(b1-4)GlcNAc(b1-3)Gal(b1-4)GlcNAc(b1-3)Gal(b1-4)GlcNAc(b1-3)Gal(b1-4)GlcNAc(b1-3)Gal(b1-4)GlcNAc(b1-6)]Man(a1-6)[Gal(b1-4)GlcNAc(b1-3)Gal(b1-4)GlcNAc(b1-3)Gal(b1-4)GlcNAc(b1-3)Gal(b1-4)GlcNAc(b1-3)Gal(b1-4)GlcNAc(b1-2)Man(a1-3)]Man(b1-4)GlcNAc(b1-4)[Fuc(a1-6)]GlcNAc
Summary of the method: as §1

[16] = target: Gal(b1-4)GlcNAc(b1-6)GalNAc
Summary of the method: as §1

Gal(b1-4)GlcNAc6P = target: Gal(b1-4)GlcNAc6P
Summary of the method: as §1

Gal3S(b1-3)GalNAc = target: Gal3S(b1-3)GalNAc
Summary of the method: as §1

[17] = target: GalNAc(a1-3)GalNAc(b1-3)Gal(a1-4)Gal(b1-4)Glc
Summary of the method: as §1

[18] = target: GalNAc(b1-4)GlcNAc(b1-2)Man(a1-3)[GalNAc(b1-4)GlcNAc(b1-2)Man(a1-6)]Man(b1-4)GlcNAc(b1-4)GlcNAc
Summary of the method: as §1

GalNAc3S(b1-4)GlcNAc3S = target: GalNAc3S(b1-4)GlcNAc3S
Summary of the method: as §1

Glc(a1-6)Glc(a1-6)Glc = target: Glc(a1-6)Glc(a1-6)Glc
Summary of the method: as §1

Glc(b1-4)Glc = target: Glc(b1-4)Glc
Summary of the method: as §1

[19] = target: GlcNAc(a1-4)Gal(b1-4)GlcNAc(b1-3)Gal(b1-4)GlcNAc
Summary of the method: as §1

[20] = target: GlcNAc(a1-4)Gal(b1-4)GlcNAc(b1-3)Gal(b1-4)GlcNAc(b1-3)Gal(b1-4)GlcNAc
Summary of the method: as §1

[21] = target: GlcNAc(b1-3)Gal(b1-4)GlcNAc(b1-3)Gal(b1-4)GlcNAc(b1-2)Man(a1-3)[GlcNAc(b1-3)Gal(b1-4)GlcNAc(b1-3)Gal(b1-4)GlcNAc(b1-2)Man(a1-6)]Man(b1-4)GlcNAc(b1-4)[Fuc(a1-6)]GlcNAc
Summary of the method: as §1

[22] = target: GlcNAc(b1-3)Gal(b1-4)GlcNAc(b1-3)Gal(b1-4)GlcNAc(b1-3)Gal(b1-4)GlcNAc(b1-3)Gal(b1-4)GlcNAc(b1-2)Man(a1-3)[GlcNAc(b1-3)Gal(b1-4)GlcNAc(b1-3)Gal(b1-4)GlcNAc(b1-3)Gal(b1-4)GlcNAc(b1-3)Gal(b1-4)GlcNAc(b1-2)Man(a1-6)]Man(b1-4)GlcNAc(b1-4)GlcNAc
Summary of the method: as §1

GlcNAc(b1-3)Man = target: GlcNAc(b1-3)Man
Summary of the method: as §1

[23] = target: GlcNAc(b1-6)Gal(b1-4)GlcNAc
Summary of the method: as §1

Kdn(a2-3)Gal(b1-4)Glc = target: Kdn(a2-3)Gal(b1-4)Glc
Summary of the method: as §1

Kdn(a2-3)Gal(b1-4)GlcNAc = target: Kdn(a2-3)Gal(b1-4)GlcNAc
Summary of the method: as §1

[24] = target: Man(a1-3)[Man(a1-6)]Man(b1-4)GlcNAc(b1-4)GlcNAc
Summary of the method: as §1

Man(b1-4)GlcNAc = target: Man(b1-4)GlcNAc
Summary of the method: as §1

Neu5Ac(a2-3)Gal = target: Neu5Ac(a2-3)Gal
Summary of the method: as §1

[25] = target: Neu5Ac(a2-3)Gal(b1-3)[Fuc(a1-4)]GlcNAc
Summary of the method: as §1

[26] = target: Neu5Ac(a2-3)Gal(b1-3)[Fuc(a1-4)]GlcNAc(b1-3)Gal(b1-3)[Fuc(a1-4)]GlcNAc
Summary of the method: as §1

[27] = target: Neu5Ac(a2-3)Gal(b1-3)[GlcNAc(b1-6)]GalNAc
Summary of the method: as §1

[28] = target: Neu5Ac(a2-3)Gal(b1-4)GlcNAc
Summary of the method: as §1

[29] = target: Neu5Ac(a2-3)Gal(b1-4)GlcNAc(b1-6)[Neu5Ac(a2-3)Gal(b1-3)]GalNAc
Summary of the method: as §1

[30] = target: Neu5Ac(a2-6)Gal(b1-4)GlcNAc(b1-2)Man(a1-3)[Neu5Ac(a2-6)Gal(b1-4)GlcNAc(b1-2)Man(a1-6)]Man(b1-4)GlcNAc(b1-4)[Fuc(a1-6)]GlcNAc
Summary of the method: as §1

[31] = target: Neu5Ac(a2-6)Gal(b1-4)GlcNAc(b1-2)Man(a1-6)[GlcNAc(b1-2)Man(a1-3)]Man(b1-4)GlcNAc(b1-4)GlcNAc
Summary of the method: as §1

[32] = target: Neu5Ac(a2-6)Gal(b1-4)GlcNAc(b1-3)Gal(b1-4)GlcNAc(b1-2)Man(a1-3)[Neu5Ac(a2-6)Gal(b1-4)GlcNAc(b1-3)Gal(b1-4)GlcNAc(b1-2)Man(a1-6)]GalNAc
Summary of the method: as §1

[33] = target: Neu5Ac(a2-6)Gal(b1-4)GlcNAc(b1-3)Gal(b1-4)GlcNAc(b1-6)[Gal(b1-3)]GalNAc
Summary of the method: as §1

[34] = target: Neu5Ac(a2-8)Neu5Ac(a2-8)Neu5Ac
Summary of the method: as §1

[35] = target: Neu5Ac9Ac(a2-3)Gal(b1-3)GlcNAc
Summary of the method: as §1

[36] = target: Neu5Gc(a2-3)Gal(b1-4)GlcNAc
Summary of the method: as §1

[37] = target: Neu5Gc(a2-6)Gal(b1-4)GlcNAc
Summary of the method: as §1

B1: LICBM33A (Lactococcus lactis), Q9CE94 (protein)
chain: MKKLLTGLLVAAGLLSVSLLIKTDTVSAHGYVQSPPARGYQGQLDSQSLGWTAAFNIYGNVISNPQSLEAPKGFPECGPADGRIASANGGLGQIGDFVLDNQTSSRWKKTSISTGSNIFTWKYTAPHKTTKWHYYMTKTGWDQNAPLKHSELELIGTINHDGSPATNNLSHTINIPTDRSGYHIVLAVWDVADTSNAFYNVIDINVNNKNASSQVFGPFL
glycan array binding signal (z-score) [1]: -0.276
glycan array binding signal (z-score) [2]: -0.377
glycan array binding signal (z-score) [3]: 6.68
glycan array binding signal (z-score) [4]: -0.587
glycan array binding signal (z-score) [5]: 3.62
glycan array binding signal (z-score) [6]: -1.52
glycan array binding signal (z-score) [7]: -0.211
glycan array binding signal (z-score) (Gal(a1-2)Gal): -0.28
glycan array binding signal (z-score) [8]: -0.268
glycan array binding signal (z-score) (Gal(a1-3)Gal(b1-4)GlcNAc): -0.436
glycan array binding signal (z-score) (Gal(a1-4)Gal(b1-4)GlcNAc): 0.111
glycan array binding signal (z-score) [9]: -0.473
glycan array binding signal (z-score) [10]: -0.324
glycan array binding signal (z-score) [11]: -0.512
glycan array binding signal (z-score) [12]: 0.114
glycan array binding signal (z-score) [13]: 4.11
glycan array binding signal (z-score) [14]: 6.2
glycan array binding signal (z-score) [15]: 6.18
glycan array binding signal (z-score) [16]: -0.959
glycan array binding signal (z-score) (Gal(b1-4)GlcNAc6P): 0.236
glycan array binding signal (z-score) (Gal3S(b1-3)GalNAc): -0.215
glycan array binding signal (z-score) [17]: -0.96
glycan array binding signal (z-score) [18]: -0.578
glycan array binding signal (z-score) (GalNAc3S(b1-4)GlcNAc3S): -0.284
glycan array binding signal (z-score) (Glc(a1-6)Glc(a1-6)Glc): 0.839
glycan array binding signal (z-score) (Glc(b1-4)Glc): -0.321
glycan array binding signal (z-score) [19]: -0.4
glycan array binding signal (z-score) [20]: -0.457
glycan array binding signal (z-score) [21]: -0.307
glycan array binding signal (z-score) [22]: 4.98
glycan array binding signal (z-score) (GlcNAc(b1-3)Man): 0.023
glycan array binding signal (z-score) [23]: -0.043
glycan array binding signal (z-score) (Kdn(a2-3)Gal(b1-4)Glc): 0.82
glycan array binding signal (z-score) (Kdn(a2-3)Gal(b1-4)GlcNAc): -0.667
glycan array binding signal (z-score) [24]: 0.527
glycan array binding signal (z-score) (Man(b1-4)GlcNAc): -0.147
glycan array binding signal (z-score) (Neu5Ac(a2-3)Gal): 0.406
glycan array binding signal (z-score) [25]: 3.52
glycan array binding signal (z-score) [26]: 3.37
glycan array binding signal (z-score) [27]: 1.55
glycan array binding signal (z-score) [28]: 0.435
glycan array binding signal (z-score) [29]: -0.471
glycan array binding signal (z-score) [30]: 4.31
glycan array binding signal (z-score) [31]: 4.26
glycan array binding signal (z-score) [32]: 4.82
glycan array binding signal (z-score) [33]: -0.512
glycan array binding signal (z-score) [34]: -0.117
glycan array binding signal (z-score) [35]: 0.017
glycan array binding signal (z-score) [36]: -0.141
glycan array binding signal (z-score) [37]: -0.606

Source: the supplement of paper PMC8728848
